According to PubChem BioAssay AID1159580 (chemical genetic matrix, 2015):
Several values for one entry are separate records, joined by “and”; a condition that tells them apart may be missing. Equal values may be shown once. The campaign covered roughly 5,500 compounds. About 2,000 (36%) were called active. Another 18% or so got no clear call; they are omitted. No stated cut-off is given here; in the data, active means normalized growth mostly below about 0.91 (no sharp cut-off); inconclusive means no clear call, values can overlap the other calls; inactive means mostly above about 0.92. The list shows a part of the results.

Test: chemical genetic growth profiling, strain panel (AID 1159580);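 further: tested at 20 µM; growth read once vehicle control cultures reached saturation at 30 °C; 1 = growth at the plate median or of vehicle wells; lower values mean less growth of the strain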
Conditions: growth OD

Measured: normalized growth

CCCCCCCCC(=O)NCc1ccc(O)c(OC)c1
inactive: S. cerevisiae deletion strains, locus YJR075W, strain HOC1, hits give low values 0.989 and 0.961 | S. cerevisiae deletion strains, locus YKL009W, strain mrt4, hits give low values 0.955 | S. cerevisiae deletion strains, locus YKL068W, hits give low values 0.986 | S. cerevisiae deletion strains, locus YKL085W, strain MDH1 (second series), hits give low values 0.987 | S. cerevisiae deletion strains, locus YKL085W, strain MDH1, hits give low values 0.987 | S. cerevisiae deletion strains, locus YKL160W, strain elf1, hits give low values 0.985 | S. cerevisiae deletion strains, locus YKL190W, strain CNB1, hits give low values 0.999 | S. cerevisiae deletion strains, locus YKR001C, strain vps1, hits give low values 0.983 | S. cerevisiae deletion strains, locus YKR026C, strain gcn3, hits give low values 0.979 | S. cerevisiae deletion strains, locus YKR091W, strain srl3, hits give low values 0.999 | S. cerevisiae deletion strains, locus YLL001W, strain dnm1, hits give low values 1 | S. cerevisiae deletion strains, locus YLL026W, hits give low values 1 | S. cerevisiae deletion strains, locus YLL041C, strain sdh2, hits give low values 1 | S. cerevisiae deletion strains, locus YLR027C, strain aat2, hits give low values 1.01 | S. cerevisiae deletion strains, locus YLR039C, strain RIC1, hits give low values 1 | S. cerevisiae deletion strains, locus YLR058C, strain SHM2, hits give low values 0.984 | S. cerevisiae deletion strains, locus YLR102C, strain apc9, hits give low values 0.987 | S. cerevisiae deletion strains, locus YLR113W, strain HOG1, hits give low values 1.01 | S. cerevisiae deletion strains, locus YLR221C, strain rsa3, hits give low values 1.01 | S. cerevisiae deletion strains, locus YLR258W, strain gsy2, hits give low values 0.989 | S. cerevisiae deletion strains, locus YLR262C, strain YPT6 (second series), hits give low values 1.02 | S. cerevisiae deletion strains, locus YLR262C, strain YPT6, hits give low values 1.01 | S. cerevisiae deletion strains, locus YLR268W, strain sec22, hits give low values 0.97 | S. cerevisiae deletion strains, locus YLR320W, strain mms22, hits give low values 0.997 | S. cerevisiae deletion strains, locus YLR330W, strain CHS5, hits give low values 0.985 | S. cerevisiae deletion strains, locus YLR342W, strain FKS1 (second series), hits give low values 0.966 | S. cerevisiae deletion strains, locus YLR342W, strain FKS1, hits give low values 1.03 | S. cerevisiae deletion strains, locus YLR357W, strain rsc2, hits give low values 1.12 | S. cerevisiae deletion strains, locus YLR370C, strain arc18, hits give low values 0.993 | S. cerevisiae deletion strains, locus YLR371W, strain rom2, hits give low values 0.985 | S. cerevisiae deletion strains, locus YLR384C, strain iki3, hits give low values 1 | S. cerevisiae deletion strains, locus YLR418C, strain cdc73, hits give low values 0.989 | S. cerevisiae deletion strains, locus YML016C, strain PPZ1, hits give low values 0.978 | S. cerevisiae deletion strains, locus YML032C, strain rad52, hits give low values 0.97 | S. cerevisiae deletion strains, locus YML120C, strain ndi1, hits give low values 0.992 | S. cerevisiae deletion strains, locus YML124C, strain tub3, hits give low values 0.975 | S. cerevisiae deletion strains, locus YMR058W, strain fet3, hits give low values 1 | S. cerevisiae deletion strains, locus YMR078C, strain ctf18, hits give low values 0.977 | S. cerevisiae deletion strains, locus YMR125W, strain sto1, hits give low values 1.05 | S. cerevisiae deletion strains, locus YMR129W, hits give low values 1.02 | S. cerevisiae deletion strains, locus YMR205C, strain PFK2, hits give low values 0.961 | S. cerevisiae deletion strains, locus YMR223W, strain ubp8, hits give low values 0.965 | S. cerevisiae deletion strains, locus YMR231W, strain pep5, hits give low values 1.01 | S. cerevisiae deletion strains, locus YMR263W, strain SAP30, hits give low values 0.998 | S. cerevisiae deletion strains, locus YMR307W, strain GAS1, hits give low values 1.07 and 0.979 | S. cerevisiae deletion strains, locus YNL067W, strain RPL9B, hits give low values 0.995 | S. cerevisiae deletion strains, locus YNL071W, strain lat1, hits give low values 0.976 | S. cerevisiae deletion strains, locus YNL128W, strain TEP1, hits give low values 0.999 and 0.969 | S. cerevisiae deletion strains, locus YNL153C, strain GIM3, hits give low values 0.997 | S. cerevisiae deletion strains, locus YNL175C, strain NOP13, hits give low values 0.972 | S. cerevisiae deletion strains, locus YNL183C, strain NPR1, hits give low values 0.93 | S. cerevisiae deletion strains, locus YNL197C, strain WHI3, hits give low values 0.963 | S. cerevisiae deletion strains, locus YNL209W, strain ssb2, hits give low values 0.995 | S. cerevisiae deletion strains, locus YNL224C, strain SQS1, hits give low values 0.984 | S. cerevisiae deletion strains, locus YNL233W, strain BNI4, hits give low values 0.988 | S. cerevisiae deletion strains, locus YNL248C, strain rpa49, hits give low values 1.06 | S. cerevisiae deletion strains, locus YNL250W, strain rad50, hits give low values 0.975 | S. cerevisiae deletion strains, locus YNL271C, strain bni1, hits give low values 0.983 | S. cerevisiae deletion strains, locus YNL298W, strain CLA4, hits give low values 0.966 | S. cerevisiae deletion strains, locus YNL307C, strain MCK1, hits give low values 0.955 | S. cerevisiae deletion strains, locus YNL322C, strain KRE1 (second series), hits give low values 0.998 | S. cerevisiae deletion strains, locus YNL322C, strain KRE1, hits give low values 0.994 and 0.983 | S. cerevisiae deletion strains, locus YNR049C, strain mso1, hits give low values 1.02 | S. cerevisiae deletion strains, locus YNR052C, strain pop2, hits give low values 0.992 | S. cerevisiae deletion strains, locus YOL006C, strain TOP1, hits give low values 0.927 | S. cerevisiae deletion strains, locus YOL012C, strain htz1 0.863 | S. cerevisiae deletion strains, locus YOL147C, strain pex11, hits give low values 0.991 | S. cerevisiae deletion strains, locus YOR001W, strain rrp6, hits give low values 1.01 | S. cerevisiae deletion strains, locus YOR061W, strain CKA2, hits give low values 0.988 | S. cerevisiae deletion strains, locus YOR069W, strain VPS5, hits give low values 0.983 | S. cerevisiae deletion strains, locus YOR070C, strain gyp1, hits give low values 0.982 | S. cerevisiae deletion strains, locus YOR080W, strain dia2, hits give low values 1.01 | S. cerevisiae deletion strains, locus YOR083W, strain WHI5 (second series), hits give low values 0.998 | S. cerevisiae deletion strains, locus YOR083W, strain WHI5, hits give low values 0.988 | S. cerevisiae deletion strains, locus YOR106W, strain vam3, hits give low values 1 | S. cerevisiae deletion strains, locus YOR136W, strain idh2, hits give low values 0.981 | S. cerevisiae deletion strains, locus YOR144C, strain elg1, hits give low values 0.989 | S. cerevisiae deletion strains, locus YOR184W, strain ser1, hits give low values 0.939 | S. cerevisiae deletion strains, locus YOR231W, strain MKK1, hits give low values 0.988 | S. cerevisiae deletion strains, locus YOR265W, strain rbl2, hits give low values 1.01 | S. cerevisiae deletion strains, locus YOR270C, strain vph1, hits give low values 0.969 | S. cerevisiae deletion strains, locus YOR290C, strain snf2, hits give low values 0.978 | S. cerevisiae deletion strains, locus YOR316C, strain cot1, hits give low values 0.98 | S. cerevisiae deletion strains, locus YPL051W, strain arl3, hits give low values 0.987 | S. cerevisiae deletion strains, locus YPL055C, strain LGE1, hits give low values 1.01 | S. cerevisiae deletion strains, locus YPL078C, strain atp4, hits give low values 0.969 | S. cerevisiae deletion strains, locus YPL106C, strain sse1, hits give low values 1.04 | S. cerevisiae deletion strains, locus YPL240C, strain hsp82, hits give low values 1 | S. cerevisiae deletion strains, locus YPL241C, strain CIN2, hits give low values 0.978 and 0.994 | S. cerevisiae deletion strains, locus YPL256C, strain CLN2, hits give low values 1 | S. cerevisiae deletion strains, locus YPR119W, strain clb2, hits give low values 0.989 | S. cerevisiae deletion strains, locus YPR141C, strain kar3, hits give low values 0.98 | S. cerevisiae deletion strains, locus YPR163C, strain tif3, hits give low values 0.989 | S. cerevisiae deletion strains, locus YPR167C, strain met16, hits give low values 0.986 | S. cerevisiae deletion strains, strain wtn01, hits give low values 0.984 | S. cerevisiae strains, strain wild type, hits give low values 1
